As usually defined, the inhibition is the change of the read-out against control, counted positive when it falls.

These results are taken from PubChem BioAssay AID1986 (Sanford-Burnham Center for Chemical Genomics, 2009).

Each structure is given as a SMILES string. Where “and” joins values, the source holds several entries; their conditions need not be identical. Equal values may be shown once. The whole screen tested about 290,000 compounds, of which about 890 (0.31%) were called active. Cut-off read from the data, not from the text of the source: active = inhibition mostly above about 52% (no sharp cut-off); inactive = mostly below about 76%. Many of the other results were omitted from the sample, so actives are more common in it than they were. A structure can be active in one record and inactive in another.

The test can be described thus: cell-free HIV fusion peptide-binding blockers – biochemical, uHTS, fluorescence dequenching, primary screen (AID 1986). Particulars: 30 min, at 20 µM, stronger effect = higher value.

As for `Cc1ccc(S(=O)(=O)N(CC(=O)Nc2ccccc2C(=O)O)c2ccccc2C)cc1`, the inhibition is 9.7% (inactive). The figure for `CCN(CC)C(=O)CSc1nc(O)c(Cc2ccc(OC)cc2)c(=O)[nH]1` is 0.3% (inactive); for `Cc1c(NC(=O)COC(=O)/C=C/c2ccc(Cl)cc2)c(=O)n(-c2ccccc2)n1C` it is -0.5% (inactive); for `O=C(O)c1cccc(Cn2c(Cl)c(/C=N/NC(=O)c3ccccc3O)sc2=O)c1` it is 28.1% (inactive). The figure for `COC(=O)C1=NN(c2ccc(OC)cc2)C2C(=O)N(c3ccccc3OC)C(=O)C12` (stereo not drawn) is -0.7% (inactive); for `Cc1c(C(=O)O)c(=O)n(-c2ccccc2)n1-c1ccccc1` it is 1.2% (inactive). The figure for `O=C(Nc1cccc(Oc2ccc(C(=O)O)c(C(=O)O)c2)c1)c1ccc(-c2ccccc2)cc1` is 75.5% (active); for `Cc1cccc(N=Nc2c(O)[nH]c3ccc(Br)cc23)c1` it is 13.9% (inactive). `CCC(C(=O)OCCOCCN(CC)CC)c1ccccc1` (stereo not drawn): the inhibition was -1.7% (inactive).

Turning to `O=C(NC(Cc1ccccc1)C(=O)O)/C(=C\c1ccc(F)cc1)NC(=O)c1ccccc1` (stereo not drawn), the inhibition was 12.8% (inactive). `CCOC(=O)N1CCN(c2cc(NCCC(=O)O)c3c4c(onc24)-c2ccccc2C3=O)CC1`: the inhibition was 18% (inactive). With `CCN(CC)S(=O)(=O)c1ccc(C(=O)Nc2nnc(-c3ccco3)o2)cc1` the figure was 9.7% (inactive).

As for `Cc1sc2nc3c(SC(C)C(=O)O)cc(C(=O)c4ccccc4O)cn3c(=O)c2c1C` (stereo not drawn), the inhibition was 20.4% (inactive). The figure for `O=C(NCC1CCCO1)Nc1cc(Cl)cc(Cl)c1` (stereo not drawn) is 0.7% (inactive); for `Cc1ccc(-c2nn(-c3ccccc3)cc2/C=C2\SC(=S)N(CCCCCC(=O)O)C2=O)o1` it is 82% (active); for `Cc1ccccc1/C=C1\SC(=S)N(/N=C/c2cc([N+](=O)[O-])ccc2O)C1=O` it is 26.8% (inactive). The figure for `O=C(O)/C=C/c1ccc([N+](=O)[O-])o1` is 5.1% (inactive). With `CC(C)(C)NC(=O)NC(=O)COC(=O)c1ccco1` the figure was 1.7% (inactive).

For the molecule `COc1cc(-c2cc(=O)c3ccccc3o2)ccc1O`, the inhibition was -1.9% (inactive).

Turning to `O=S(=O)(O)c1cc(O)c2c(O)c(N=Nc3cc(Cl)ccc3O)c(S(=O)(=O)O)cc2c1`, the inhibition was 55.7% (active).

As to `Cc1cc(C)n2nc(C(F)(F)F)c(-c3ccccc3)c2n1`, the inhibition was 0.5% (inactive). The figure for `COc1ccc(S(=O)(=O)/N=C2/NC(=O)/C(=C\c3ccco3)S2)cc1` is 60.8% (active). With `O=c1cc(O)c2sc(Nc3ccc(F)c(Cl)c3)nc2[nH]1` the figure was 51.4% (active); with `Oc1ccc(Br)cc1/C=N/n1c(-c2ccccc2)n[nH]c1=S`, 6% (inactive). As for `CCN(CC)c1ccc(/C=C2/SC(=O)N(C(C)C)C2=O)o1`, the inhibition was 2.5% (inactive). With `CCOc1cc(/C=C2\SC(=Nc3ccccc3)N(c3ccccc3)C2=O)ccc1OCC(=O)O` the figure was 58.9% (active); with `COc1c(O)cc2oc(-c3ccc(O)c(O)c3)cc(=O)c2c1O`, 20.2% (inactive). The figure for `CCN1C(=O)/C(=C/c2ccc(N3CCCC3)cc2)NC1=S` is 149% (inactive). Regarding `O=C(O)Cn1c2c(c3ccccc31)CCCC2`, the inhibition was -3.7% (inactive). On to `CCCCCCCCCCCCCCCCn1cc[n+](C)c1`, for which the inhibition was 137% (inactive) and 70.3% (active). With `COc1cc([N+](=O)[O-])ccc1NC(=O)NCc1ccccn1` the figure was -3.2% (inactive); with `Clc1cccc(CNCCCSc2ncccn2)c1`, -1.9% (inactive); with `N#Cc1c(-c2cccc(Br)c2)cc(-c2ccco2)[nH]c1=O`, 81.5% (active). The figure for `CS(=O)(=O)Nc1ccc(C(=O)Nc2ccc3c(c2)OCO3)cc1` is -0.8% (inactive); for `Oc1ccc2ccccc2c1C=Nc1ccccc1Br` it is 0.3% (inactive); for `COCc1cc(C)n(CC(=O)Nc2c(C)cccc2C)c(=O)c1C#N` it is 0.1% (inactive). The figure for `CC(=O)NCCn1c(SCC(=O)NCCC(C)C)nc2ccccc2c1=O` is -1.8% (inactive); for `CCC(C)NC(=O)C1CCC(CNS(=O)(=O)c2ccccc2)CC1` (stereo not drawn) it is -0.4% (inactive). Consider `CCOc1ccc2nc(NC(=O)C34CC5CC(CC(NC(C)=O)(C5)C3)C4)sc2c1`, for which the inhibition is -1.2% (inactive).

Turning to `Cc1cc(-c2csc(N)n2)c(C)n1Cc1ccco1`, the inhibition is 46.3% (inactive).

With `COc1ccc2nc(N/C(N)=N/C(=S)Nc3cccc(C)c3)nc(C)c2c1`, the inhibition was 1.7% (inactive). Turning to `COc1ccc(OC)c(NC(=O)Cc2nn(C)c(=O)c3ccccc23)c1`, the inhibition is 2.9% (inactive). With `CCOc1ccccc1N1CC(C(=O)Nc2ccccc2N2CCOCC2)CC1=O` (stereo not drawn) the figure was -1.3% (inactive). The figure for `COc1cc(/C=C(/C#N)c2nc3ccccc3[nH]2)ccc1OC(=O)c1ccco1` is 0.5% (inactive); for `CCOC(=O)c1c(O)c2ccccc2oc1=O` it is -0.2% (inactive); for `CCOc1cc(CN2CCCC(N3CCc4ccccc4C3)C2)ccc1O` (stereo not drawn) it is -0.5% (inactive). With `CC(C(=O)N1CCc2ccccc21)n1cccc1` (stereo not drawn) the figure was -2.3% (inactive); with `Cc1nn(-c2ccccc2)c(Cl)c1/C=C1\SC(=S)N(CCCCCC(=O)O)C1=O`, 33% (inactive).
